Results on 44 sequences are retold here after PMC7819943, “Rice protein-binding microarrays: a tool to detect cis-acting elements near promoter regions in rice”.

Over roughly 68,000 sequences, “fluorescence intensity (a.u.)” has its median near 9,100; the highest 2% begin near 16,000. The entries come from a sample that favours the highest values as a whole.

For this experiment, the target named is OsWRKY34 (Oryza sativa, UniProt Q0JBA9 1-250). Description: protein-binding microarray (RPBM); PBS, 2% BSA, 51.3 ng/ul salmon testes DNA, 50 uM zinc acetate, 200 nM TF, 25 C, 1 h; high values mean tight binding. The conditions noted are these: protein: recombinant; tags: N-terminal polyhistidine and DsRed monomer fusion (pET32a); label: CyDye5-dUTP incorporated in the synthesized complementary strand; 3' TTTTT single-stranded linker to array surface; dsDNA, one strand shown. Put shortly: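 An Axon 4000B scanner gave the binding signal as per-feature fluorescence intensity in arbitrary units. This followed washing of a custom Agilent array that had been incubated for 1 h at 25 °C with 200 nM protein in PBS, 2% BSA, salmon testes DNA and 50 µM zinc acetate. The proteins were transcription factors fused at the N-terminus to polyhistidine and DsRed, expressed in E. coli BL21-CodonPlus and purified on Ni–NTA.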
Sequence of OsWRKY34 (Q0JBA9 entry or part of it): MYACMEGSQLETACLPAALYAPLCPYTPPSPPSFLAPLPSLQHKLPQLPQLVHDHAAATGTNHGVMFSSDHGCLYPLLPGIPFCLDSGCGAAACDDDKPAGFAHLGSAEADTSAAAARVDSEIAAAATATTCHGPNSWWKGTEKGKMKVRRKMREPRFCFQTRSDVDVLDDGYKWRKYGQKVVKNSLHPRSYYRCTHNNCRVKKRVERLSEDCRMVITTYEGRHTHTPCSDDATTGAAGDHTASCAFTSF
“CACTATTCACGTTTAACGTTTGACCGTTCTTCTTATTTGACGGAGTCACCTAGTGCAG”: the binding signal was 10300 fluorescence intensity (a.u.).
On to “GTGTCTTGTGCGTTTGCTCTCTCGCGAACCATTCCACAGACGGAGTCACCTAGTGCAG”, for which the binding signal was 8380 fluorescence intensity (a.u.).
As for “AGGAGGTGGTGGGTGGTGGTGGCTGCGGCTTGGCGCGATGCGGAGTCACCTAGTGCAG”, the binding signal is 9400 fluorescence intensity (a.u.).
Under “TTATTTTCTCCACTCACTACTTGTTCGTTTAGCAATTTGTCGGAGTCACCTAGTGCAG” stands 8750 fluorescence intensity (a.u.); under “GGAGATCTTATACCCGATTTTACTGTTGAGGATTGTGACTCGGAGTCACCTAGTGCAG”, 8640 fluorescence intensity (a.u.); under “GACTACTGAATGTGCTATTCTTGGCCTTTTCTATAGATAACGGAGTCACCTAGTGCAG”, 9960 fluorescence intensity (a.u.).
For the sequence “AATCTGACTGAAGTATGTACTTTGTGTTGACCAATTTGGCCGGAGTCACCTAGTGCAG”, the binding signal is 10200 fluorescence intensity (a.u.).
As for “AATCTATCCCAGCCTAAATCTCACTGTTTCATGCACAACTCGGAGTCACCTAGTGCAG”, the figure is 8350 fluorescence intensity (a.u.).
Consider “AGATGACGCCGTTGACTTTTTATCACATGTTTAACCATTCCGGAGTCACCTAGTGCAG”, for which the binding signal is 42300 fluorescence intensity (a.u.).
Take “TGTGCCTCCGGATTTGACCTTTCCTCGAACCTTCTTCTTCCGGAGTCACCTAGTGCAG”: the binding signal was 13300 fluorescence intensity (a.u.).
As to “CATATGCACTAACAAAACCGAGTAGGAGGGTGGGTATTTGCGGAGTCACCTAGTGCAG”, the binding signal is 8580 fluorescence intensity (a.u.).
Under “CCTCCTTGTTGCGGTCGTCTTTCGCTCTATCTTCCTTGTCCGGAGTCACCTAGTGCAG” stands 11100 fluorescence intensity (a.u.); under “GATACAACCATTGCTCACATCATGGATGAACAAGATGACACGGAGTCACCTAGTGCAG”, 8160 fluorescence intensity (a.u.); under “TGTTCTTGAGTTGCTTATATATGGCCTTCTAGCTCAGCTCCGGAGTCACCTAGTGCAG”, 8540 fluorescence intensity (a.u.).
As for “TGATATGTTGGTGAATGGTAATTTTTTGGGTTGATATATTCGGAGTCACCTAGTGCAG”, the figure is 11200 fluorescence intensity (a.u.); as for “TCGCGACCTCTCATCTATCGATCTTTGCATACATATATATCGGAGTCACCTAGTGCAG”, 17800 fluorescence intensity (a.u.).
Regarding “CTCTGTGTTGTTTTTGGCATGTGTTTGATATTTGGAGTTCCGGAGTCACCTAGTGCAG”, the binding signal was 16600 fluorescence intensity (a.u.).
As for “TTTTTTTTTCCTTTTGCTGACATGCATTATGTTTTCTATTCGGAGTCACCTAGTGCAG”, the figure is 10000 fluorescence intensity (a.u.).
“AAGTTTAGGGTGAGCAATGTCTGGTTTTCGGGTTCAGGGGCGGAGTCACCTAGTGCAG”: the binding signal is 13300 fluorescence intensity (a.u.).
Consider “GGGGTTAGTTGTCCGTTTTGCATAGTTGGGGATAAAAAATCGGAGTCACCTAGTGCAG”, for which the binding signal is 18500 fluorescence intensity (a.u.).
“ATGTATAACACTGTTGACTTTTTAAGATATATTTGATCATCGGAGTCACCTAGTGCAG”: the binding signal was 15900 fluorescence intensity (a.u.).
As to “ATGGTGGTTCTAATTCTGTTGGTTGACTGCTCTCTGAAATCGGAGTCACCTAGTGCAG”, the binding signal is 13300 fluorescence intensity (a.u.).
Consider “ATCGGTGTTGACCTCCATATGCTGATCAGGCCCCATTTCCCGGAGTCACCTAGTGCAG”, for which the binding signal was 8140 fluorescence intensity (a.u.).
Regarding “ACGCCGTTAACTTTTTATCCAATGTTTGACCATTCGTCTTCGGAGTCACCTAGTGCAG”, the binding signal is 13000 fluorescence intensity (a.u.).
Regarding “TGTATGATGCCTTTAACTTTTTAACCAACGTTTAATGTTTCGGAGTCACCTAGTGCAG”, the binding signal was 9010 fluorescence intensity (a.u.).
Under “CTTCCAGGCAGTTGTTCTGTATCCTCTTCTTGTTGCAACACGGAGTCACCTAGTGCAG” stands 8920 fluorescence intensity (a.u.); under “TGCGGGTTGTTTTGATTGACAATTTAGTGTTGGTGTTGTTCGGAGTCACCTAGTGCAG”, 9980 fluorescence intensity (a.u.).
In the case of “GCTTGTTTCTTTGCTGAATTATTATTTTGCTCATTCCACTCGGAGTCACCTAGTGCAG”, the binding signal is 10300 fluorescence intensity (a.u.).
On to “GTATGACGCCGTTGACTTTTTGGCCAACGTTTGACCATTCCGGAGTCACCTAGTGCAG”, for which the binding signal is 41500 fluorescence intensity (a.u.).
On to “CCTAGCCCTAATTGATCCTTGCCTCGATGTTTTCCCTCCGCGGAGTCACCTAGTGCAG”, for which the binding signal is 10100 fluorescence intensity (a.u.).
As to “CTACAGCCTCACACCGTCTCTCCTGCACCAGTTCCACGGACGGAGTCACCTAGTGCAG”, the binding signal was 9510 fluorescence intensity (a.u.).
Turning to “ATGTTGATATTGTGGTTGGTTGTGGGCATGTTACATTTTCCGGAGTCACCTAGTGCAG”, the binding signal is 11500 fluorescence intensity (a.u.).
With “GGTTTGCCGTCGTCGGCGTCGGCCGCTGCCTCGCGCGCGCCGGAGTCACCTAGTGCAG”, the binding signal was 9230 fluorescence intensity (a.u.).
For “GCCGATAGAGGCATGGGGTTTGTTCAGATTGATGTCATTTCGGAGTCACCTAGTGCAG”, the binding signal was 9370 fluorescence intensity (a.u.).
Under “CATTAGACCCTGAGGTTTTTGACTAGGCAGCCCACTTGTCCGGAGTCACCTAGTGCAG” stands 9040 fluorescence intensity (a.u.); under “TTTTTCACGGGGATGGGTCGGGGATTGTTGACTGATAAAGCGGAGTCACCTAGTGCAG”, 21700 fluorescence intensity (a.u.).
Turning to “GGTTTTGTGATTTTGACACCCATTCAGGTTCGTTGTTTTTCGGAGTCACCTAGTGCAG”, the binding signal was 11900 fluorescence intensity (a.u.).
As for “TGGGTGGGTTGGGTGGGTGGGTGGGTGCGCGGCGGGTATGCGGAGTCACCTAGTGCAG”, the figure is 32800 fluorescence intensity (a.u.); as for “GTTGCAGGGTGGGGATTGTTAAATTTATTGTTTGGCTGGACGGAGTCACCTAGTGCAG”, 16600 fluorescence intensity (a.u.).
Take “GCTAGCGCTGCCGCCCTACTCTTGATCCTAAATATTCATTCGGAGTCACCTAGTGCAG”: the binding signal was 8210 fluorescence intensity (a.u.).
Under “GTATTTTAATGTATGACATTGTTGACTTTTTGATTAACGTCGGAGTCACCTAGTGCAG” stands 13000 fluorescence intensity (a.u.); under “TACCGGTTAAAACGCCCAAGTCAGTGGCTCTCGTCCTCCTCGGAGTCACCTAGTGCAG”, 8860 fluorescence intensity (a.u.).
On to “AGGAGGGGTATTGTTGCTAATCTTGATTGTTTTACTCTTGCGGAGTCACCTAGTGCAG”, for which the binding signal was 17000 fluorescence intensity (a.u.).
Under “TTGATTTTTTGTTGCAAAAGAATATTTTAATTCACTGCAACGGAGTCACCTAGTGCAG” stands 24300 fluorescence intensity (a.u.).
